According to PubChem BioAssay (NCATS):
Results filed as inconclusive are left out. Active and inactive are the calls of the source. Calls follow the shape of the dose curve; as a rule, active = well fitted curve in the direction sought with a large enough effect; inconclusive = small, poorly fitted or top-dose-only effect, or another doubt; inactive = no such curve, though single readings can be large; an effect the other way counts as inactive or inconclusive.

Tests used:
[1] = biological target: Aldehyde dehydrogenase, mitochondrial (Homo sapiens) (UniProt P05091); assay: qHTS for Inhibitors of the Aldehyde Dehydrogenase Family (ALDH2) Primary screen (AID 2061308);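 also: plate controls were vehicle for no effect and reference inhibitor for full effect; nearly all actives have a fitted effect of over 55% in size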
[2] = biological target: Retinaldehyde dehydrogenase 3 (Homo sapiens) (UniProt P47895); assay: qHTS for Inhibitors of the Aldehyde Dehydrogenase Family (ALDH1A3) Validation screen (AID 2061312); also: nearly all actives have a fitted effect of over 45% in size; also: potency is read from the fitted curve at half-maximal effect; as to activity change, negative = inhibition: % is scaled to controls: 0 for no effect and ±100 for the full control effect
[3] = biological target: Retinaldehyde dehydrogenase 3 (Homo sapiens) (UniProt P47895); assay: qHTS for Inhibitors of the Aldehyde Dehydrogenase Family (ALDH1A3) Primary screen (AID 2061315);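 also: plate controls were DMSO vehicle for no effect and reference inhibitor for full effect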
[4] = BET inhibitor-based combinations targeting novel dependencies in MECOM-rearranged (r) AML: SET-2 cell line (AID 2202231); settings: SET-2 AML cells viability, CellTiter-Glo luminescence, 48 h; viability: active compounds read low, concentration not given here; also: potency is read from the fitted curve at half-maximal effect; nearly all actives have a fitted effect of over 35% in size
In short: (§1)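 A 48 hr incubation preceded viability reading by CellTiter-Glo, with 15 min room-temperature development. Dose series had 11 points; normalization used DMSO and empty wells; AUC was computed and mean-centered per line as Z-AUC.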

[5] = BET inhibitor-based combinations targeting novel dependencies in MECOM-rearranged (r) AML: OCI-AML3 cell line (AID 2202232); settings: Potency: OCI-AML3 viability; also: potency is read from the fitted curve at half-maximal effect; nearly all actives have a fitted effect of over 35% in size
In short: as §1

[6] = BET inhibitor-based combinations targeting novel dependencies in MECOM-rearranged (r) AML: MV-4-11 cell line (AID 2202233); also: potency is read from the fitted curve at half-maximal effect; nearly all actives have a fitted effect of over 45% in size
In short: (§2)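 Each compound is tested in an 11-point concentration series against 500 seeded cells/well for 48 hr. The luminescent viability signal is normalized to DMSO and blank wells, then reduced to AUC and a cell-line-centred Z-AUC.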

[7] = BET inhibitor-based combinations targeting novel dependencies in MECOM-rearranged (r) AML: HNT-34 cell line (AID 2202234); also: potency is read from the fitted curve at half-maximal effect; nearly all actives have a fitted effect of over 35% in size
In short: as §2

[8] = BET inhibitor-based combinations targeting novel dependencies in MECOM-rearranged (r) AML: UCSD-AML1 cell line (AID 2202235); also: potency is read from the fitted curve at half-maximal effect; nearly all actives have a fitted effect of over 40% in size
In short: as §2

[9] = BET inhibitor-based combinations targeting novel dependencies in MECOM-rearranged (r) AML: AML-191 cell line (AID 2202236; also: potency is read from the fitted curve at half-maximal effect; nearly all actives have a fitted effect of over 35% in size)
In short: as §1

[10] = BET inhibitor-based combinations targeting novel dependencies in MECOM-rearranged (r) AML: AML-194 cell line (AID 2202237; also: potency is read from the fitted curve at half-maximal effect; nearly all actives have a fitted effect of over 40% in size)
In short: as §1

COc1cc2ncnc(N3CCC(Oc4cnc5ccccc5n4)C3)c2cc1OC (centres undefined)
inactive: Potency [1] | Potency [2] | Potency [3]

N#CC(CCCN1CCC(O)(c2ccc(Cl)cc2)CC1)(c1ccccc1)c1ccccc1
inactive: Potency [1] | Potency [2] | Potency [3]

CC(C)[C@@](C)(O)[C@@H]1CN(c2nc(-c3[nH]nc4ncccc34)c(F)cc2Cl)CCN1
inactive: Potency [1] | Potency [2] | Potency [3]

O=C(c1ccccc1)c1ccc2nc(NC(=O)c3csc(C4CCN(c5ncnc6ccsc56)CC4)n3)[nH]c2c1
inactive: Potency [1] | Potency [2] | Potency [3]

NC(=O)C(CCC(F)(F)F)N(Cc1ccc(-c2ncon2)cc1F)S(=O)(=O)c1ccc(Cl)cc1 (centres undefined)
inactive: Potency [1] | Potency [2] | Potency [3]

CNC(=O)c1ccccc1Nc1nc(Nc2ccc3c(c2OC)CCCC(N2CCN(CCO)CC2)C3)ncc1Cl (centres undefined)
inactive: Potency [1] | Potency [2] | Potency [3]

CC[C@H](/C=C/[C@@H](C)[C@H]1CC[C@H]2[C@@H]3CC=C4C[C@@H](O)CC[C@]4(C)[C@H]3CC[C@]12C)C(C)C
inactive: activity change, negative = inhibition [1] -2.53% [at 5.59 µM] | activity change, negative = inhibition [2] -13.7% [at 9.14 µM] | activity change, negative = inhibition [3] 15.3% [at 5.59 µM]

CN(c1ccccc1CNc1nc(Nc2ccc3c(c2)CC(=O)N3)ncc1C(F)(F)F)S(C)(=O)=O
inactive: Potency [1] | Potency [2] | Potency [3]

N#Cc1ccc(COc2ccc(-c3cccc4nc(NC(=O)C5CC5)nn34)cc2)cn1
inactive: Potency [1] | Potency [2] | Potency [3]

CCc1cc2c(cc1CC)CC(NCC(O)c1ccc(O)c3[nH]c(=O)ccc13)C2 (centres undefined)
inactive: Potency [1] | Potency [2] | Potency [3]

CC(C)(C)c1ccc(CN2CCN(C(c3ccccc3)c3ccc(Cl)cc3)CC2)cc1 (centres undefined)
active: Potency [2] 31600 nM
inactive: Potency [1] | Potency [3]

CCC(C)CNCC(=O)N1CCc2sccc2C1COc1cccc(C)c1 (centres undefined)
inactive: Potency [1] | Potency [2] | Potency [3]

CCCSc1nc(N[C@@H]2C[C@H]2c2ccc(F)c(F)c2)c2nnn([C@@H]3C[C@H](OCCO)[C@@H](O)[C@H]3O)c2n1
inactive: Potency [1] | Potency [2] | Potency [3]

CN(c1nccc(=O)[nH]1)C1CCN(c2nc3ccccc3n2Cc2ccc(F)cc2)CC1
inactive: Potency [1] | Potency [2] | Potency [3]

C=C[C@H]1CN2CC[C@H]1C[C@H]2[C@H](O)c1ccnc2ccc(OC)cc12
inactive: Potency [1] | Potency [2] | Potency [3]

CN(C)Cc1ccc(-c2cnn3c(-c4cccc(NC(=O)c5cccc(C(F)(F)F)c5)c4)ccnc23)cc1
inactive: Potency [1] | Potency [2] | Potency [3]

Cc1cn(-c2cc(NC(=O)c3ccc(C)c(Nc4nccc(-c5cnccn5)n4)c3)cc(C(F)(F)F)c2)cn1
inactive: Potency [1] | Potency [2] | Potency [3]

CC(=O)Nc1nc2c(Oc3cc(-c4ccc(C(F)(F)F)cc4)ncn3)cccc2s1
inactive: Potency [1] | Potency [2] | Potency [3]

CNC1CN(c2ccc3c(=O)c(C(=O)O)cn(-c4nccs4)c3n2)CC1OC (centres undefined)
inactive: activity change, negative = inhibition [1] 2.97% [at 11.2 µM] | activity change, negative = inhibition [2] -0.123% [at 20.1 µM] | activity change, negative = inhibition [3] -3.75% [at 11.2 µM]

CC(C)(C(=O)NCC(F)(F)C(F)(F)F)C(=O)NC1C(=O)Nc2ccccc2-c2ccccc21 (centres undefined)
inactive: Potency [1] | Potency [2] | Potency [3]

Cc1cn(C2C=CC(CO)O2)c(=O)[nH]c1=O (centres undefined)
inactive: Potency [1] | Potency [2] | Potency [3]

CCOC(=O)Nc1nc2ccccc2[nH]1
inactive: Potency [1] | Potency [2] | Potency [3]

Cc1nc2ccc(CN(C)c3ccc(C(=O)NC(CCC(=O)O)C(=O)O)s3)cc2c(=O)[nH]1 (centres undefined)
inactive: Potency [1] | Potency [2] | Potency [3]

CC(=O)OCC(=O)[C@@]1(O)[C@H](C)C[C@H]2[C@@H]3CCC4=CC(=O)C=C[C@]4(C)[C@@]3(F)[C@@H](O)C[C@@]21C
inactive: Potency [1] | Potency [2] | Potency [3]

CCN(CC)CCN(Cc1ccc(-c2ccc(C(F)(F)F)cc2)cc1)C(=O)Cn1c(SCc2ccc(F)cc2)nc(=O)c2c1CCC2
inactive: Potency [1] | Potency [2] | Potency [3]

OC1CCC(Nc2ncc3nc(Nc4c(F)cc(F)cc4F)n([C@H]4CCOC4)c3n2)CC1 (some centres undefined)
inactive: Potency [1] | Potency [2] | Potency [3]

Cc1ccc(O)cc1Nc1ccnc(Nc2cccc(C(N)=O)c2)n1
inactive: Potency [1] | Potency [2] | Potency [3]

C=CC(=O)Nc1cccc(CN2C(=O)N(c3c(Cl)c(OC)cc(OC)c3Cl)Cc3cnc(NCCCCN(CC)CC)nc32)c1
inactive: Potency [1] | Potency [2] | Potency [3]

O=C(/C=C\n1cnc(-c2cc(C(F)(F)F)cc(C(F)(F)F)c2)n1)N1CC(F)(F)C1
active: Potency [4] 1660 nM | Potency [5] 2630 nM | Potency [6] 1320 nM | Potency [7] 5250 nM | Potency [8] 934 nM | Potency [9] 1320 nM | Potency [10] 1050 nM
inactive: Potency [1] | Potency [2] | Potency [3]
